# Screens as filed in PubChem BioAssay.
# Rows were chosen to be rich in hits. Some 1.2% of all compounds tested hit in one or more screens of this group.
# Avidin fluor: green autofluorescence of compounds with avidin beads – biophysical, 488/530 nm, flow cytometry, artefact control, profiling panel. compound fluorescence 488/530 nm; stronger effect = higher value. fluorescence (KMESF) at 10 µM. 0.38% of 220,000 active. AID 1775, 2009; in the data active means fluorescence above about 47
# RGS7-Gao: RGS7-Galphao binding modulators, primary screen, biochemical, multiplexed bead flow cytometry; 0.35% of 220,000 active; actives lie on both sides; binding response (% of control), % at 10 µM; Guanine nucleotide-binding protein G(o) subunit alpha (Homo sapiens), P09471; in the data active means binding response below about 49% or above about 150%; inconclusive means no clear call, values can overlap the other calls; inactive means in between;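 further: fluorescent Galphao held in activated GDP-AlF4 state binding bead-coupled RGS7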
# Target sequence (P09471 whole entry, looked up): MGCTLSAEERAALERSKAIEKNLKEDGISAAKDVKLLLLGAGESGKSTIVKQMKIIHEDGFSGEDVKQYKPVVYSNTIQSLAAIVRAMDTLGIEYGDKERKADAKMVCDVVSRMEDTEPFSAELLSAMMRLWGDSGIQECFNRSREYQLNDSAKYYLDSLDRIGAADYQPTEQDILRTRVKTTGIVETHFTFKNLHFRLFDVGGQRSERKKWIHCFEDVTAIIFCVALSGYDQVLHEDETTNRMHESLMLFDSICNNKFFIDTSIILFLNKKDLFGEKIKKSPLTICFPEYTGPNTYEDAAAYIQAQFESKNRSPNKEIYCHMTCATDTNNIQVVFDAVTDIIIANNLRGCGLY
# RGS16-Gao: modulators of RGS16 binding to Galphao, primary screen, biochemical, human proteins, multiplexed bead flow cytometry; AID 1441, 2008; Regulator of G-protein signaling 16 (Homo sapiens) + Guanine nucleotide-binding protein …; binding response (% of control), % at 10 µM; bead-based flow cytometry RGS16-Galphao binding, fluorescence; actives lie on both sides; 0.38% of 220,000 active;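 further: Galphao activated by GDP with aluminum fluoride before binding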
# RGS8-Gao reg: RGS8-Galphao binding modulators, primary screen, biochemical, multiplexed bead flow cytometry. Guanine nucleotide-binding protein G(o) subunit alpha (Homo sapiens), P09471. actives lie on both sides. response (percent of control binding), % at 10 µM. 0.34% of 220,000 active; in the data active means response below about 60% or above about 140%; inactive means in between;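 further: Galphao activated as the GDP aluminium fluoride complex binding bead-coupled RGS8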
# RGS4-Gao reg: modulators of RGS4 binding to Galphao, primary screen, biochemical, multiplexed bead flow cytometry; Guanine nucleotide-binding protein G(o) subunit alpha (Homo sapiens), P09471; actives lie on both sides; binding response (% of control), % at 10 µM; 0.33% of 220,000 active; AID 1415, 2008; in the data active means binding response below about 49% or above about 150%; inactive means in between;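 further: fluorescent Galphao activated with aluminum fluoride binding bead-coupled RGS4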
# GSH fluor: compound fluorescence on glutathione beads, profiling panel, artefact control, biophysical, 488/530 nm, flow cytometry; GSH beads flow cytometry, compound fluorescence 488/530 nm; stronger effect = higher value; fluorescence (KMESF) at 10 µM; 0.25% of 190,000 active; AID 1776, 2009; in the data active means fluorescence above about 89;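 further: glutathione beads carrying GST-tagged Bcl family fusion proteins plus one bare bead set; values are compound well signal with DMSO vehicle wells as background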
# RGS-Gao: modulators of RGS–Galpha-o binding, primary screen, biochemical, multiplexed beads, flow cytometry, RGS4/7/8/16/19 | shares compounds with RGS16-Gao | multiplexed bead flow cytometry | RGS4–Galpha-o binding response, % at 10 µM | 99% of 1,600 active | AID 1504, 2009;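 further: fluorescently labeled Galpha-o bound to GDP with aluminium fluoride binding biotinylated RGS beads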
# Target sequence (P09471 whole entry, looked up): as above
# Target sequence (P49798 whole entry, looked up): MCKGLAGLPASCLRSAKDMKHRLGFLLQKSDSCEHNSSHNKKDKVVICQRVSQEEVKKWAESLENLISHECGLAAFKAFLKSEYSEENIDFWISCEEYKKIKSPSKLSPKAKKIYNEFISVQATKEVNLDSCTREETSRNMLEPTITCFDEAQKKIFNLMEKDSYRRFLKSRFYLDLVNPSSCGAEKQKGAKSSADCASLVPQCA
# Biotin-avidin: disruption of biotin probe capture by avidin, counter-screen for RGS protein interaction modulators, biochemical, flow cytometry, bead-based | shares compounds with RGS16-Gao | streptavidin beads, fluorescein-biotin binding | inhibition, % at 10 µM | 1,700 tested, under 10 active;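 active means inhibition above 50%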;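 further: median green fluorescence of gated singlet beads compared with DMSO control wells; 0% = DMSO wells and 100% = complete loss of bead fluorescence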
# RGS8-Gao confirm: RGS8-Galphao binding modulators, confirmation, biochemical, multiplexed bead flow cytometry, single concentration; binding response (% of control), % at 10 µM; bead-based flow cytometry RGS8-Galphao binding, fluorescence; actives lie on both sides; shares compounds with RGS16-Gao; AID 1836, 2009; 3% of 1,700 active; in the data active means binding response below about 72% or above about 130%; inactive means in between;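 further: Galphao activated as GDP AlF4 complex before binding bead RGS8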
# RGS7-Gao single: RGS7-Galphao binding modulators, confirmation, biochemical, multiplexed bead flow cytometry, single concentration; shares compounds with RGS16-Gao; bead-based flow cytometry RGS7-Galphao binding; actives lie on both sides; response (percent of control binding), % at 10 µM; 7.8% of 1,700 active; in the data active means response below about 75% or above about 130%; inactive means in between;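 further: fluorescent Galphao activated with GDP and aluminum fluoride binding bead-coupled RGS7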
# RGS16-Gao single: modulators of RGS16-Galphao protein binding, confirmation, biochemical, single concentration, multiplexed bead flow cytometry | shares compounds with RGS16-Gao | bead-based flow cytometry; actives lie on both sides | response (% of control binding), % at 10 µM | 4% of 1,700 active; in the data active means response below about 74% or above about 130%; inactive means in between;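 further: Galphao activated as the GDP aluminium fluoride complex binding bead-coupled RGS16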
# RGS4-Gao single: modulators of RGS4-Galphao protein binding, confirmation, biochemical, single concentration, multiplexed bead flow cytometry | actives lie on both sides | shares compounds with RGS16-Gao | AID 1840, 2009 | binding response (% of control), % at 10 µM | 4% of 1,700 active; in the data active means binding response below about 74% or above about 130%; inactive means in between
# RGS19-Gao conf: regulators of RGS19-Galphao binding, confirmation, biochemical, single point, multiplexed bead flow cytometry. bead-based flow cytometry RGS19-Galphao binding; actives lie on both sides. AID 1841, 2009. 5% of 1,700 active. response (percent of control binding), % at 10 µM. shares compounds with RGS16-Gao; in the data active means response below about 50% or above about 160%; inactive means in between;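 further: 100% = no compound control and 0% = blank background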
# * marks the source's active call; other numbers are inactive results; u = inconclusive; x = not tested or not shown; [ ] = another dose, or the depositor's remark. Unless noted, how the calls were made is not given here.
SMILES,Avidin fluor,RGS7-Gao,RGS16-Gao,RGS8-Gao reg,RGS4-Gao reg,GSH fluor,RGS-Gao,Biotin-avidin,RGS8-Gao confirm,RGS7-Gao single,RGS16-Gao single,RGS4-Gao single,RGS19-Gao conf
CCCCOC(=O)C(NC(=O)c1ccccc1)=C(C)C,x,-15.8*,-33.0*,5.2*,-35.7*,33,x,-1.7,101.6,101.3,104.6,98.3,95.2
O=C(Nc1cnccn1)Nc1ccc(Cl)cc1Cl,x,x,x,x,x,9,x,1.2,95.2,91.7,96.0,96.7,99.0
CCC/C(O)=C1\C(=O)CC(c2ccccc2)CC1=NCCc1c(C)[nH]c2ccc(C)cc12 (stereo not drawn),2,52.2,14.0*,51.9*,51.6,16,51.6*,x,x,x,x,x,x
O=C(Nc1ccccc1)N(CCCN1CCOCC1)Cc1cc2cc3c(cc2[nH]c1=O)OCCO3,34,99.2,101.1,101.2,102.8,22,x,x,x,x,x,x,x
CC(C(=O)c1c[nH]c(C(N)=O)c1)c1ncc(C(F)(F)F)cc1Cl (stereo not drawn),12,51.5,48.5,57.6*,53.4,11,53.4*,-2.4,99.7,100.7,100.6,101.2,96.1
COc1ccc(S(=O)(=O)N2CCOCC2)cc1NC(=O)CSc1n[nH]c(C(C)C)n1,12,100.4,100.5,98.0,101.1,11,x,x,x,x,x,x,x
N#CC(C(=O)Nc1cccc(Cl)c1)=C1Nc2ccccc2N1,34,101.8,103.6,100.8,108.8,17,x,x,x,x,x,x,x
O=C(c1ccco1)N(CCC(c1ccccc1)c1ccco1)Cc1ccco1 (stereo not drawn),-2,14.0*,2.3*,12.0*,22.8*,20,x,2.1,105.0,90.6,99.5,92.8,84.8
Cc1cc(N2CCC(C)CC2)nc(-c2ccccc2O)n1,7,u,98.6,99.1,101.7,x,x,x,x,x,x,x,x
COc1cc(OC)c(N(C)S(=O)(=O)c2cccc(C(=O)OCC(=O)c3c[nH]c4ccccc34)c2)cc1Cl,1,92.2,23.6*,75.0,89.2,13,89.2*,0.1,111.2,113.8,111.9,109.0,130.3
COc1ccc(-c2[nH]ncc2CNCCc2ncccc2C)cc1F,10,97.6,107.8,100.1,97.8,13,x,x,x,x,x,x,x
NS(=O)(=O)c1ccc(NC(=S)NCc2ccco2)cc1,8,128.7,84.3,90.2,98.2,11,x,x,x,x,x,x,x
CCCCC(CCC(=O)O)(C(=O)OCC)c1csc(Nc2ccc(C)cc2)n1 (stereo not drawn),0,-15.9*,10.0*,11.8*,1.7*,13,x,3.0,94.3,91.7,91.6,90.6,74.9
CCN(CC)CCN1C(=O)c2ccccc2NC1c1ccccc1F (stereo not drawn),3,89.9,22.7*,75.3,87.9,23,87.9*,x,x,x,x,x,x
CC(=O)Nc1cc(NC(C)=O)ncn1,6,u,96.4,96.0,93.2,x,x,x,x,x,x,x,x
CN1CCN(C(=O)c2cnn3c(C(F)(F)F)cc(-c4cccs4)nc23)CC1,3,98.7,106.9,103.7,99.7,24,x,x,x,x,x,x,x
Cc1nnc(N2CCOCC2)c2nn(-c3ccccc3)c(C)c12,11,145.7,221.3,146.9*[activator],148.8,11,148.8*,0.7,102.9,116.9,104.7,113.2,103.3
N#CC1=C(N)N=C(SCc2ccccc2)C(C(N)=O)C12CCCCC2 (stereo not drawn),5,107.4,268.3,142.5*[activator],108.0,7,108.0*,x,x,x,x,x,x
COc1ccc(CCNC(=O)CN(C)S(=O)(=O)c2ccc(Br)s2)cc1OC,6,99.9,241.1*[activator],123.9,103.2,25,103.2*,-0.1,97.9,103.4,102.6,102.6,112.2
O=S(=O)(N1CCCCC1)N1CCN(c2ccccc2F)CC1,70*,156.0*[activator],119.4,104.5,104.9,15,104.9*,11.7,103.9,108.2,106.6,107.7,92.9
O=c1c2ccccc2sn1-c1ccc(S(=O)(=O)N2CCCC2)cc1,4,89.4,-3.0*,30.8*,92.5,9,92.5*,0.6,59.4*,85.4,40.3*,90.7,8.6*
CCN(CC)CCNC(=O)c1ccccn1,8,99.2,105.9,102.6,100.7,12,x,x,x,x,x,x,x
Cc1nc2ccc(C(=O)O)cc2c2c1CC(C)S2 (stereo not drawn),8,98.0,102.3,100.2,101.2,11,x,x,x,x,x,x,x
CCOc1ccccc1NC(=O)Nc1ccc(Br)cn1,11,100.0,100.7,101.3,100.2,24,x,x,x,x,x,x,x
O=C1C2CCCN2C(c2ccc(Br)cc2)N1c1ccc(F)cc1 (stereo not drawn),7,96.2,105.6,105.5,101.3,26,x,x,x,x,x,x,x
